Consider 40 compounds from PubChem BioAssay (Tox21).

Values joined by “and” are separate entries in the source; they are usually repeats but may differ in a detail not shown here. Identical values can stand only once. Inconclusive results are not listed. Where a call stands in place of a potency, no number is given. Active and inactive are the calls of the source. The call rests on the fitted dose curve; in most records, active means well fitted cell-killing curve with a large enough effect in the repeat runs; inconclusive means weak or mixed curves, or effect the other way; inactive means flat fitted curve, though single readings scatter.
Potency means the concentration at half of the fitted maximal effect.

This test in a line: cAMP Responsive Elements (CRE) small molecule agonists, cell-based qHTS assay: qHTS cell viability counter screen (AID 2060914). Further: nearly all actives have a fitted effect of over 50% in size. To be noted: CRE-bla HEK293T viability, CellTiter-Glo luminescence, 5 h; series mostly up to 92.4 µM. The text has this: National Center for Advancing Translational Sciences [NCATS]
Division of Preclinical Innovation [DPI]
U.S. Environmental Protection Agency [EPA]
National Institutes of Environmental Health Sciences [NIEHS]
National Toxicology Program [NTP]
U.S. Food and Drug Administration [FDA]
CREB (cyclic-AMP Responsive Element Binding Protein) is a cellular transcription factor. It binds to certain DNA sequences called cAMP Responsive Elements (CRE) and regulates the transcription of the genes. […] This cell line can be used to find agonists/antagonists of the cyclic AMP signaling pathway. The activation of the report gene under culture conditions can be detected by fluorescence intensity. This cell line has been used to screen the Tox21 10K compound library to identify agonists that induce oxidative stress. The cytotoxicity of the Tox21 compound library against the CRE-bla cell line was tested in parallel by measuring the cell viability using CellTiter-Glo assay (Promega, Madison, WI) in the same wells.
Tox21 Assay Protocol Summary:
CRE-bla Hek 293T cells were suspended in assay medium (DMEM containing 10% dialyzed FBS, 0.1 mM NEAA, 1 mM sodium pyruvate and 25 mM HEPES) and dispensed at 2,000 cells/5 uL /well into 1536-well black wall/clear bottom plates using a Multidrop Combi (ThermoFisher Scientific, Waltham, MA) dispenser. After the assay plates were incubated at 37 C/5% CO2 for 18 hrs, 23 nL of compounds dissolved in DMSO, positive controls or DMSO only was transferred to the assay plate by a pintool workstation (Kalypsys, San Diego, CA). After the plates were incubated at 37 C/5% CO2 for 3 hrs, 1 uL of LiveBLAzer B/G FRET substrate (Invitrogen, Carlsbad, CA) was added to each well using Bioraptr Flying Reagent Dispenser (FRD, Aurora Discovery, San Diego, CA). The plates were incubated at room temperature for 2 h, then fluorescence intensities were measured using an Envision plate reader (PerkinElmer, Shelton, CT) at Excitation 405nm, Emission 460nm and 530nm. The % activity was determined from the ratio of 460nm/530nm. For cell viability readout that measures cytotoxicity, 4 uL /well of CellTiter-Glo reagent was added into the assay plates using Bioraptr FRD. After 30 min incubation at room temperature, the luminescence intensity in the assay plates was measured using a ViewLux (PerkinElmer, Shelton, CT) plate reader.
(In general: Quantitative high-throughput screening tests each substance at several concentrations.)
Take `CCC/C=C(\C=O)CC`: the Potency entry was “inactive”.
The same measure, in the same setting: in the case of `CN(C)CCOC1=Cc2ccccc2Sc2ccc(Cl)cc21` it was “inactive”; in that of `CCCCc1ccc2cccc(S(=O)(=O)O)c2c1`, “inactive”.
Turning to `c1ccc2c(CC3=NCCN3)cccc2c1`, the Potency result is “inactive”.
On the same count and under the same terms, in the case of `O=C(CC(C(=O)OC1CCCCC1)S(=O)(=O)O)OC1CCCCC1` (stereo not given) it was “inactive”; in that of `CO[Si](CCCNc1ccccc1)(OC)OC`, “inactive”; in that of `CC(=O)OCCN(CCOC(C)=O)c1ccc(N=Nc2ccc([N+](=O)[O-])cc2C#N)cc1`, “inactive”.
Take `CCCCCCCCCC[N+](C)(C)[O-]`: the Potency entry is “inactive”.
As for `NC(=S)N/N=C/c1cccnc1`, the Potency entry was “inactive”.
Take `CC/C=C\CC/C=C/C(OCC)OCC`: the Potency entry is “inactive”.
For `CCCCN1C=CN(C)C1`, the activity change, negative = cytotoxicity is 2.49% [at 18.9 µM] (inactive).
With `O=C1CCC(C2CCCCC2)CC1`, the Potency entry is “inactive”.
Same read-out and setting: in the case of `NCc1cccc(CN)c1` it was “inactive”.
For `ClC1=C(Cl)C1(Cl)Cl`, the Potency result was “inactive”.
On to `O=CC(=O)c1ccccc1`, for which the Potency entry was “inactive”.
Consider `CN(CCCN1c2ccccc2CCc2ccccc21)CC(=O)c1ccc(Cl)cc1`, for which the Potency entry is “inactive”.
As for `C=CCc1ccccc1OCC(O)CNC(C)C` (stereo not given), the Potency result is “inactive”.
Take `CC(=O)CC(=O)Nc1ccc2[nH]c(=O)[nH]c2c1`: the Potency entry was “inactive”.
For `CN(C)Cc1ccccc1`, the Potency result was “inactive”.
Regarding `CN1Cc2cc(C(=O)N3CCC(C4CCNCC4)CC3)ccc2N[C@@H](CC(=O)O)C1=O`, the Potency result was “inactive”.
With `CC(C)CC(=O)OCc1ccccc1`, the Potency entry is “inactive”.
Same read-out and setting: in the case of `CCCCO` it was “inactive”; in that of `C1CCCC1`, “inactive”; in that of `CCOC(=O)OC(C)OC1=C(C(=O)Nc2ccccn2)N(C)S(=O)(=O)c2ccccc21` (stereo not given), “inactive”.
`CC(=O)Nc1c(I)cc(I)c(C(=O)O)c1I`: the Potency result was “inactive”.
In the case of `CC(C)=CCC/C(C)=C/C=N/O`, the Potency entry was “inactive”.
Still for that read-out and setting: in the case of `C1=C\CC/C=C\CC/1` it was “inactive”; in that of `SCCSCCS`, “inactive”.
On the same count and under the same terms, in the case of `C=CCn1cc[n+](C)c1` it was “inactive”; in that of `O=c1c2ccccc2oc2ccccc12`, “inactive”; in that of `CCc1nc(N)nc(N)c1-c1ccc(Cl)cc1`, “inactive”.
`CCOCCO`: the Potency result was “inactive”.
Still for that read-out and setting: in the case of `O=c1cc(-c2ccccc2)oc2cc(O)cc(O)c12` it was “inactive”; in that of `CCN(Cc1cccc(S(=O)(=O)O)c1)c1ccc(C(=C2C=CC(=[N+](CC)Cc3cccc(S(=O)(=O)[O-])c3)C=C2)c2ccccc2)cc1`, “inactive”; in that of `CCCCCCCCCCCC[N+](C)(C)Cc1ccccc1`, 53.4 µM (active) and 37.4 µM (active) and 29.8 µM (active).
In the case of `C/C=C1/CC2C=CC1C2` (stereo not given), the Potency result is “inactive”.
Regarding `C[C@@H]1CC(=O)NN=C1c1ccc(NN=C(C#N)C#N)cc1`, the Potency result was “inactive”.
As for `O=C(CCCCCCCCC#CI)Oc1ccccc1`, the Potency entry is “inactive”.
As for `Brc1nc2ccccc2s1`, the Potency result was “inactive”.
Turning to `CCOc1ccc(N)c([N+](=O)[O-])c1`, the Potency entry was “inactive”.
